Bioassay records (PubChem)
Compounds with a hit are over-represented: about 7.1% of the library has one in this group of screens.
MCF10A rereplic = A quantitative high throughput screen for small molecules that induce DNA re-replication in MCF 10a normal breast cells; MCF 10A DNA re-replication, Hoechst nuclear intensity, 48 h; Potency, µM (titrated, usually from 46.1 µM), most hits filed as activators; hit rate 2.9% among 350,000; note: nearly all actives have a fitted effect of over 50% in size
SW480 rerep = A quantitative high throughput screen for small molecules that induce DNA re-replication in SW480 colon adenocarcinoma cells | SW480 DNA re-replication, Hoechst DNA content imaging, 48 h | AID 624297, 2012 | hit rate 1.8% among 340,000 | Potency, µM (titrated, usually from 46.1 µM), usual class: activators; note: nearly all actives have a fitted effect of over 55% in size
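Readout is total intensity of Hoechst-stained nuclei, excited at 405 nm and collected at 500-530 nm. Compound treatment lasted 48 hr at 37 C in 5% CO2 before staining.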
PINK1 expr mod = A Quantitative High throughput Screen to Identify Chemical Modulators of PINK1 Expression | PINK1 immunofluorescence, high-content cytometry, 24 h | Potency, µM (series often up to 76.6 µM), usual class: activators | hit rate 0.2% among 410,000 | AID 624263, 2012; active = well fitted activation curve with a large enough effect; inconclusive = small, poorly fitted or top-dose-only effect; cell line not stated here; note: nearly all actives have a fitted effect of over 65% in size
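Stable cell line, 250 cells/well, 12 h attachment; compounds pinned at 5 concentrations, 24 h; CCCP control. Fixed with nuclear dye, primary antibodies 12 h at 10 degrees C, secondary plus cell stain; laser-scanning cytometer read.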
S2 tox = Viability Counterscreen for Primary qHTS for Inhibitors of ATXN expression; S2 cells (HEK-293 line with an ATXN2-luciferase reporter) viability, CellTiter-Fluor protease fluorescence, 24 h; Potency, µM (doses to about 56.7 µM), hits mostly cytotoxic; hit rate 0.49% among 400,000; AID 651635, 2014; note: nearly all actives have a fitted effect of over 40% in size
ATXN2 expr inh = Primary qHTS for Inhibitors of ATXN expression. HEK-293 ATXN2-luciferase reporter, luminescence, 24 h. Potency, µM (doses to about 57 µM), hits mostly inhibitors. hit rate 0.72% among 360,000; note: nearly all actives have a fitted effect of over 55% in size
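qHTS (up to 57 uM final) was run with 24 h compound exposure of reporter cells at 37 °C. Each well was multiplexed: SteadyGlo luminescence measured ATXN2-luciferase expression after a fluorogenic Gly-Phe-AFC viability readout (25 uM final).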
IL-1B inflam inh = qHTS for Inhibitors of Inflammasome Signaling: IL-1-beta AlphaLISA Primary Screen; THP-1 LPS/ATP IL-1B secretion, AlphaLISA, 16 h; stronger effect = lower value; activity change, % at 57.5 µM; hit rate 4.7% among 360,000; in the data active = activity change below about -50%; inconclusive = mostly about -30% to -49%
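Secreted IL-1B measured by AlphaLISA bead assay after 16 h compound exposure of THP-1 cells; compounds (final up to 57.5 uM) added 1 h before LPS (250 ng/mL) and ATP (1.25 mM) stimulation; lower signal means less secretion.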
Each line names hits and unclear results; the compound was inactive in the other large screens. Unless noted, calls come from the whole dose curve; as a rule, active = well fitted curve in the direction sought with a large enough effect; inconclusive = small, poorly fitted or top-dose-only effect, or another doubt; inactive = no such curve, though single readings can be large; an effect the other way counts as inactive or inconclusive.

COC(=O)c1sc2nc(N3CCCCC3)c3c(c2c1N)CCCC3	MCF10A rereplic 7.1µM
Cc1nc(CS(=O)c2ccc(Cl)cc2)cc(NCc2ccc(Cl)cc2Cl)n1 (configuration not stated)	MCF10A rereplic inconclusive, PINK1 expr mod inconclusive, IL-1B inflam inh -77
COc1ccc2cc3cc(C(=O)NCCCN4CCOCC4)oc3nc2c1	none
Oc1c(C(c2ccccc2Cl)N2CCN(Cc3ccccc3)CC2)sc2nc(-c3ccco3)nn12 (configuration not stated)	none (no result: MCF10A rereplic, SW480 rerep, IL-1B inflam inh)
CN(C)CCNc1nccc(N2CCN(C)CC2)n1	none (no result: MCF10A rereplic, SW480 rerep, S2 tox, ATXN2 expr inh, IL-1B inflam inh)
Cc1oc(-c2ccc(C(=O)Nc3cc(F)ccc3F)cc2)nc1COc1ccccc1	none (no result: MCF10A rereplic, SW480 rerep, IL-1B inflam inh)
Cc1ccccc1NC(=S)N/N=C/c1ccc(O)cc1O	S2 tox inconclusive, ATXN2 expr inh inconclusive
O=C(Nc1ccc([N+](=O)[O-])cc1)C(Cc1ccccc1)N1C(=O)c2cccc3cccc(c23)C1=O (configuration not stated)	MCF10A rereplic 12µM, SW480 rerep 18µM, S2 tox inconclusive
CCOC(=O)c1c(-c2ccccc2)csc1NC(=O)C(C)NCCCN1CCOCC1 (configuration not stated)	SW480 rerep inconclusive, IL-1B inflam inh -53
CCOC(=O)c1sc2ccccc2c1S(=O)(=O)Nc1c(C)cccc1C	S2 tox inconclusive (no result: MCF10A rereplic, SW480 rerep, IL-1B inflam inh)
C=CC[C@@H](CC(=O)NCCO)C(=O)N[C@@H](COC(=O)[C@@H](CC=C)Cc1ccc(F)cc1)Cc1c[nH]c2ccccc12	MCF10A rereplic inconclusive, S2 tox inconclusive, IL-1B inflam inh -55
Cc1ccc2cc(CN(Cc3ccco3)Cc3nnnn3Cc3ccco3)c(=O)[nH]c2c1	none (no result: MCF10A rereplic, SW480 rerep, S2 tox, ATXN2 expr inh, IL-1B inflam inh)
CCCOc1ccc(CNC(=O)C2CCN(c3nc4ccccc4nc3C(F)(F)F)CC2)cc1	none (no result: MCF10A rereplic, SW480 rerep, IL-1B inflam inh)
CC1(C)C2CCC(C2)C1(C)NC(=O)CNCC1CCCCC1 (configuration not stated)	S2 tox inconclusive, IL-1B inflam inh -78
CCc1ccccc1NC(=O)Cn1c(C(=O)OC)cc2oc(C)cc21	none (no result: MCF10A rereplic, SW480 rerep, IL-1B inflam inh)
CN(C)C(CNC(=O)c1cccc(S(=O)(=O)N2CCN(c3ccc(F)cc3)CC2)c1)c1ccccc1 (configuration not stated)	MCF10A rereplic inconclusive, SW480 rerep inconclusive, ATXN2 expr inh inconclusive, IL-1B inflam inh -74.2
Cc1ccc(-c2cc(C(F)(F)F)n3nc(C(=O)Nc4ccc(Cl)c(C(F)(F)F)c4)cc3n2)cc1	none (no result: MCF10A rereplic, SW480 rerep, IL-1B inflam inh)
COc1ccc(Cn2c(C3CC3)nc3ccc(NC(=O)C4CC4)cc3c2=O)cc1	IL-1B inflam inh -65.0
COc1ccc(/C=N/n2c(-c3ccc(C)cc3)n[nH]c2=S)cc1OC	IL-1B inflam inh -51 (no result: ATXN2 expr inh)
CCOC(=O)c1sc(NC(=O)CCN2CCN(CC)CC2)c(C(=O)OCC)c1C	SW480 rerep inconclusive, S2 tox inconclusive, ATXN2 expr inh inconclusive, IL-1B inflam inh -215
COCCNC(=S)N/N=C(\C)c1ccc(Cl)s1	S2 tox inconclusive, IL-1B inflam inh -96
O=C(Nc1cccc(Cl)c1)c1ccc2nc(CCc3ccccc3)oc2c1	none (no result: MCF10A rereplic, SW480 rerep, IL-1B inflam inh)
COc1cc(C2Nc3ccccc3C(=O)N2c2ccccc2)c(Br)cc1OCC(=O)O (configuration not stated)	SW480 rerep 23.1µM
O=C1/C(=C\c2ccc(O)c(O)c2)SC(=S)N1Cc1ccccc1	SW480 rerep inconclusive, S2 tox 28µM, ATXN2 expr inh inconclusive, IL-1B inflam inh -87
CCOc1ccccc1NC(=O)/C=C/c1ccccc1[N+](=O)[O-]	IL-1B inflam inh -69
C(=C\c1c[nH]c2ccccc12)/c1nccc2ccccc12	none (no result: MCF10A rereplic, SW480 rerep, S2 tox, ATXN2 expr inh, IL-1B inflam inh)
O=[N+]([O-])c1ccc(N/N=C\c2cccn2-c2ccccc2)nc1	MCF10A rereplic 15µM, SW480 rerep inconclusive, ATXN2 expr inh inconclusive
Cc1ccc(N(Cc2cccs2)C(=O)c2ccco2)cc1	none (no result: MCF10A rereplic, SW480 rerep, S2 tox, ATXN2 expr inh, IL-1B inflam inh)
COc1ccc(-c2n[nH]c(C)c2-c2ccc(Cl)cc2)c(O)c1OC	MCF10A rereplic 18µM
Cc1c(NC(=O)C(C)OC(=O)[C@@H](NC(=O)c2ccccc2)C(C)C)c(=O)n(-c2ccccc2)n1C (some centres not stated)	PINK1 expr mod inconclusive
COc1ccc(CNC(=O)CN2CCN(C(c3ccccc3)c3ccccc3)CC2)cc1	MCF10A rereplic inconclusive, SW480 rerep inconclusive, PINK1 expr mod inconclusive, IL-1B inflam inh -64
Cc1cccc(C)c1NC(=O)c1nc(S(=O)(=O)Cc2ccccc2)ncc1Cl	MCF10A rereplic inconclusive, SW480 rerep inconclusive, S2 tox inconclusive, ATXN2 expr inh inconclusive, IL-1B inflam inh -101
Cc1ccc(NC(=O)c2c(C)oc3ccc(O)c(CN4CCCCCC4)c23)cc1	none (no result: MCF10A rereplic, SW480 rerep, S2 tox, ATXN2 expr inh, IL-1B inflam inh)
COc1cc2[nH]c(=S)nc(NCC3CCCO3)c2cc1OC (configuration not stated)	none
COc1cccc(CNC(=O)c2ccc3nc(-c4ccc(F)cc4)c(-c4ccc(F)cc4)nc3c2)c1	none (no result: MCF10A rereplic, SW480 rerep, IL-1B inflam inh)
COc1ccc(-n2c(=O)c3c4c(sc3n(Cc3ccc(F)cc3)c2=O)CCCC4)c(OC)c1	none (no result: MCF10A rereplic, SW480 rerep, IL-1B inflam inh)
O=c1oc2cc(OCc3c(F)cccc3Cl)ccc2cc1-c1ccccn1	MCF10A rereplic inconclusive
Cc1ccc(C)c(C(=O)C[n+]2cccc(Br)c2)c1	none (no result: MCF10A rereplic, SW480 rerep, S2 tox, ATXN2 expr inh, IL-1B inflam inh)
CCCc1nc2cccnc2n1C1CCN(C(=O)CC2NC(=O)c3ccccc32)CC1 (configuration not stated)	none (no result: MCF10A rereplic, SW480 rerep, ATXN2 expr inh, IL-1B inflam inh)
COc1cc(C=C(c2nc3ccccc3s2)c2nc3ccccc3s2)cc(OC)c1O	MCF10A rereplic inconclusive, SW480 rerep inconclusive, IL-1B inflam inh -82.5
O=S(=O)(CCN1CCOCC1)c1ccccc1	none
O=[N+]([O-])c1ccc(O)c(/C=N/Nc2ccccn2)c1	MCF10A rereplic inconclusive, SW480 rerep 1.3µM, ATXN2 expr inh 2.8µM, IL-1B inflam inh -101
CCC(=O)N1CCN(c2ccc(NC(=S)NC(=O)c3ccc(OC)c([N+](=O)[O-])c3)cc2)CC1	none
CCCOC(=O)CN1C(=O)c2ccc(C(=O)OCCC)cc2C1=O	none
Cc1ccc(CNC(=O)COc2ccc(C)nc2[N+](=O)[O-])cc1	none
Cc1cc(NC(=O)CSCC(=O)Nc2cc(Cl)ccc2N2CCN(C)CC2)no1	none (no result: ATXN2 expr inh)
